Numbering of substitutions follows the chain as printed.
Experiments:
Experiment in all cases: PBM; 200 nM protein, PBS
Settings in all cases: dsDNA, one strand shown
HESX1 [1] = molecular target: HESX1 (Homo sapiens, UniProt Q9UBX0 95-180, R165K)
HOXA7 [2] = molecular target: HOXA7 (Homo sapiens, UniProt P31268 116-202)
PAX4 [3] = molecular target: T1, PAX4 (Homo sapiens, UniProt O43316 9-242, R200K)
T1 sequence: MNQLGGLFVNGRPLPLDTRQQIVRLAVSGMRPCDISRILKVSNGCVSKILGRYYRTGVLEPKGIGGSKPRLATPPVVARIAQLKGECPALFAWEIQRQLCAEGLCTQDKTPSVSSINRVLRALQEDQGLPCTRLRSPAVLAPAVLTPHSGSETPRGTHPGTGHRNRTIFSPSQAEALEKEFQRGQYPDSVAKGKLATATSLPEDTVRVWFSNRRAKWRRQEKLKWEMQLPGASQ

PAX4 [4] = molecular target: T2, PAX4 (Homo sapiens, UniProt O43316 9-242)
T2 sequence: T1 sequence with K192R

HESX1 [5] = molecular target: HESX1 (Homo sapiens, UniProt Q9UBX0 95-180)
Chain of HESX1 (Homo sapiens, UniProt Q9UBX0 95-180) (Q9UBX0 95-180): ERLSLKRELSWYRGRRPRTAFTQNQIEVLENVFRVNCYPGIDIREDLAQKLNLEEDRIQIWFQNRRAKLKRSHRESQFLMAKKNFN

PAX4 [6] = molecular target: T3, PAX4 (Homo sapiens, UniProt O43316 9-242, R200Q)
T3 sequence: T1 sequence with K192Q

PAX4 [7] = molecular target: T4, PAX4 (Homo sapiens, UniProt O43316 9-242, F177V)
T4 sequence: T1 sequence with F169V, K192R

PAX4 [8] = molecular target: T5, PAX4 (Homo sapiens, UniProt O43316 9-242, F177Y)
T5 sequence: T1 sequence with F169Y, K192R

HESX1 [9] = molecular target: HESX1 (Homo sapiens, UniProt Q9UBX0 95-180, R109Q)
Chain of HESX1 (Homo sapiens, UniProt Q9UBX0 95-180, R109Q) (Q9UBX0 95-180 R109Q): as the sequence (Q9UBX0 95-180) above, with R15Q counted along it

HESX1 [10] = molecular target: HESX1 (Homo sapiens, UniProt Q9UBX0 95-180, P111T)
Chain of HESX1 (Homo sapiens, UniProt Q9UBX0 95-180, P111T) (Q9UBX0 95-180 P111T): as the sequence (Q9UBX0 95-180) above, with P17T counted along it

HESX1 [11] = molecular target: HESX1 (Homo sapiens, UniProt Q9UBX0 95-180, F115L)
Chain of HESX1 (Homo sapiens, UniProt Q9UBX0 95-180, F115L) (Q9UBX0 95-180 F115L): as the sequence (Q9UBX0 95-180) above, with F21L counted along it

PAX4 [12] = molecular target: T6, PAX4 (Homo sapiens, UniProt O43316 9-242, R227W)
T6 sequence: T1 sequence with K192R, R219W

HOXA7 [13] = molecular target: HOXA7 (Homo sapiens, UniProt P31268 116-202, W177C)
Chain of HOXA7 (Homo sapiens, UniProt P31268 116-202, W177C) (P31268 116-202 W177C): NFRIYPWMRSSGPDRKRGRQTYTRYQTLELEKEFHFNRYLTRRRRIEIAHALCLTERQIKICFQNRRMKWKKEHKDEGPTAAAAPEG

NKX2-4 [14] = molecular target: T7, NKX2-4 (Homo sapiens, UniProt Q9H2Z4 175-261, P217L)
T7 sequence: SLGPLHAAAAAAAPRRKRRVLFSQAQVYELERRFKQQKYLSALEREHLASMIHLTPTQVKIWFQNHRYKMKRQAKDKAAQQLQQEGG

NKX2-4 [15] = molecular target: T8, NKX2-4 (Homo sapiens, UniProt Q9H2Z4 175-261, T231S)
T8 sequence: T7 sequence with L43P, T57S

NKX2-4 [16] = molecular target: T9, NKX2-4 (Homo sapiens, UniProt Q9H2Z4 175-261)
T9 sequence: T7 sequence with L43P

NKX2-4 [17] = molecular target: T10, NKX2-4 (Homo sapiens, UniProt Q9H2Z4 175-261, R246Q)
T10 sequence: T7 sequence with L43P, R72Q

Chain of HOXA7 (Homo sapiens, UniProt P31268 116-202) (P31268 116-202): as the sequence (P31268 116-202 W177C) above, with C62W counted along it
Chain of HESX1 (Homo sapiens, UniProt Q9UBX0 95-180, R165K) (Q9UBX0 95-180 R165K): as the sequence (Q9UBX0 95-180) above, with R71K counted along it

CGGGCCCG
binding signal (HESX1 [1]): 6.56 upbm affinity estimate (log intensity, higher = more binding, comparable within an allelic series)
binding signal (HOXA7 [2]): 8.8 upbm affinity estimate (log intensity, higher = more binding, comparable within an allelic series)
binding signal (PAX4 [3]): 9.58 upbm affinity estimate (log intensity, higher = more binding, comparable within an allelic series)
binding signal (PAX4 [4]): 9.62 upbm affinity estimate (log intensity, higher = more binding, comparable within an allelic series)
binding signal (HESX1 [5]): 6.74 upbm affinity estimate (log intensity, higher = more binding, comparable within an allelic series)
binding signal (PAX4 [6]): 9.41 upbm affinity estimate (log intensity, higher = more binding, comparable within an allelic series)
binding signal (PAX4 [7]): 9.21 upbm affinity estimate (log intensity, higher = more binding, comparable within an allelic series)
binding signal (PAX4 [8]): 9.11 upbm affinity estimate (log intensity, higher = more binding, comparable within an allelic series)
binding signal (HESX1 [9]): 6.76 upbm affinity estimate (log intensity, higher = more binding, comparable within an allelic series)
binding signal (HESX1 [10]): 6.72 upbm affinity estimate (log intensity, higher = more binding, comparable within an allelic series)
binding signal (HESX1 [11]): 6.55 upbm affinity estimate (log intensity, higher = more binding, comparable within an allelic series)
binding signal (PAX4 [12]): 9.33 upbm affinity estimate (log intensity, higher = more binding, comparable within an allelic series)
binding signal (HOXA7 [13]): 8.26 upbm affinity estimate (log intensity, higher = more binding, comparable within an allelic series)

GAGCTGGC
binding signal (HESX1 [1]): 6.31 upbm affinity estimate (log intensity, higher = more binding, comparable within an allelic series)
binding signal (NKX2-4 [14]): 9.65 upbm affinity estimate (log intensity, higher = more binding, comparable within an allelic series)
binding signal (HOXA7 [2]): 8.29 upbm affinity estimate (log intensity, higher = more binding, comparable within an allelic series)
binding signal (NKX2-4 [15]): 9.66 upbm affinity estimate (log intensity, higher = more binding, comparable within an allelic series)
binding signal (NKX2-4 [16]): 9.73 upbm affinity estimate (log intensity, higher = more binding, comparable within an allelic series)
binding signal (HESX1 [5]): 6.3 upbm affinity estimate (log intensity, higher = more binding, comparable within an allelic series)
binding signal (NKX2-4 [17]): 9.66 upbm affinity estimate (log intensity, higher = more binding, comparable within an allelic series)
binding signal (HESX1 [9]): 6.49 upbm affinity estimate (log intensity, higher = more binding, comparable within an allelic series)
binding signal (HESX1 [10]): 6.25 upbm affinity estimate (log intensity, higher = more binding, comparable within an allelic series)
binding signal (HESX1 [11]): 6.47 upbm affinity estimate (log intensity, higher = more binding, comparable within an allelic series)
binding signal (HOXA7 [13]): 8.35 upbm affinity estimate (log intensity, higher = more binding, comparable within an allelic series)

Source: publication PMC11006913
